Results filed as inconclusive are left out. Activity calls are given as the source filed them. Calls follow the shape of the dose curve; as a rule, active = well fitted curve in the direction sought with a large enough effect; inconclusive = small, poorly fitted or top-dose-only effect, or another doubt; inactive = no such curve, though single readings can be large; an effect the other way counts as inactive or inconclusive.
Tests used:
[1] = Quantitative High-Throughput drug screen in 47 multiple myeloma cell lines against the NCATS MIPE library collection: PE2_PLB cell viability assay (AID 1919869); also: nearly all actives have a fitted effect of over 35% in size; also: potency is read from the fitted curve at half-maximal effect
Outline: (§1)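 Plated at 500 cells per well, myeloma lines received MIPE 4.0 compounds by pin tool. Following 48 h culture at 37 °C, CellTiter-Glo luminescence gave viability relative to DMSO and media-only controls.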

[2] = Quantitative High-Throughput drug screen in 47 multiple myeloma cell lines against the NCATS MIPE library collection: PCM6_Riken cell viability assay (AID 1919870); also: nearly all actives have a fitted effect of over 30% in size; also: potency is read from the fitted curve at half-maximal effect
Outline: as §1

[3] = Quantitative High-Throughput drug screen in 47 multiple myeloma cell lines against the NCATS MIPE library collection: OPM2_DSMZ cell viability assay (AID 1919872); also: nearly all actives have a fitted effect of over 30% in size
Source text: PI: Beverly A. Mock Ph.D.
Laboratory of Cancer Biology and Genetics,
Center for Cancer Research, National Cancer Institute,
National Institute of Health, Bethesda, Maryland
Drug resistance and disease progression are common in multiple myeloma (MM) patients, underscoring the need for new therapeutic combinations. […] We hypothesized that effective combinations would reduce MYC expression and enhance p16 activity. […] These preclinical data identify potentially useful drug combinations for evaluation in drug-resistant MM and reveal potential mechanisms of combined drug sensitivity.
Described herein is the primary MIPE qHTS used to cherrypick compounds. Validated compounds were then further tested for potential synergistic activiy.
[1] […]
5; Detector; 425V; Luminescence; Viewlux PerkinElmer. […]
1. […] Briefly, the corresponding myeloma cell lines were screened in 1,536-well plates with 500 cells, 5-uL per well for inhibition of cell viability (assessed by measuring ATP levels with CellTiterGlo). […]
5. Signal was measured as median relative luminescence units on a ViewLux (PerkinElmer) multiplate reader. […]

[4] = Quantitative High-Throughput drug screen in 47 multiple myeloma cell lines against the NCATS MIPE library collection: KMS11_JCRBsus cell viability assay (AID 1919873); also: nearly all actives have a fitted effect of over 50% in size; also: potency is read from the fitted curve at half-maximal effect
Outline: as §1

[5] = Quantitative High-Throughput drug screen in 47 multiple myeloma cell lines against the NCATS MIPE library collection: KMS28BM_JCRB cell viability assay (AID 1919874); also: nearly all actives have a fitted effect of over 35% in size; also: potency is read from the fitted curve at half-maximal effect
Outline: as §1

[6] = Quantitative High-Throughput drug screen in 47 multiple myeloma cell lines against the NCATS MIPE library collection: RPMI8226_ATCC cell viability assay (AID 1919871); also: nearly all actives have a fitted effect of over 30% in size; also: potency is read from the fitted curve at half-maximal effect
Outline: as §1

[7] = molecular target: Cytochrome P450 3A4 (Homo sapiens) (UniProt P08684); experiment: qHTS for inhibitors of CYP3A4 against the NCATS DSHEA and TCM libraries (AID 1919971);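 also: inhibition lowers luminescence from luciferin made by CYP3A4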
Outline: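 Light output from converted D-luciferin reports remaining CYP activity. Compounds preincubate with enzyme and substrate for 15 min; NADPH regeneration (1x final) runs the reaction for 30-45 min.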

[8] = molecular target: Cytochrome P450 2D6 (Homo sapiens) (UniProt P10635); experiment: qHTS for inhibitors of CYP2D6 against the NCATS DSHEA and TCM libraries (AID 1919972)
Outline: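 Steps: enzyme plus luciferin substrate dispensed; test substances pinned; 15 min RT; 1x NADPH regenerating solution added, 30–45 min RT protected from light; detection reagent, 30 min RT; luminescence measured. Minus-enzyme wells as background.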

[9] = KB-3-1 P-gp reporter qHTS against the NCATS DSHEA and TCM libraries (AID 1919975)
Outline: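 CellTiter-Glo luminescence viability readout; KB-3-1 parental cells, 500/well, attached ~4 h, then compound for ~72 h, 37C, 5% CO2. Bortezomib intraplate control.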

[10] = molecular target: Cytochrome P450 1A2 (Homo sapiens) (UniProt P05177); experiment: qHTS for inhibitors of CYPIA2 against the NCATS DSHEA and TCM libraries (AID 1919976);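 also: light from luciferin formed by CYP1A2 from a pro-luciferin substrate; series mostly up to about 37 µM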
Outline: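 In this quantitative HTS, inhibition of recombinant human CYP1A2 was measured as loss of luciferin-derived luminescence. Turnover ran 30-45 min at RT after NADPH regeneration solution was added.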

Measured: Potency

Chain of Cytochrome P450 2D6 (Homo sapiens) (P10635 whole entry, looked up): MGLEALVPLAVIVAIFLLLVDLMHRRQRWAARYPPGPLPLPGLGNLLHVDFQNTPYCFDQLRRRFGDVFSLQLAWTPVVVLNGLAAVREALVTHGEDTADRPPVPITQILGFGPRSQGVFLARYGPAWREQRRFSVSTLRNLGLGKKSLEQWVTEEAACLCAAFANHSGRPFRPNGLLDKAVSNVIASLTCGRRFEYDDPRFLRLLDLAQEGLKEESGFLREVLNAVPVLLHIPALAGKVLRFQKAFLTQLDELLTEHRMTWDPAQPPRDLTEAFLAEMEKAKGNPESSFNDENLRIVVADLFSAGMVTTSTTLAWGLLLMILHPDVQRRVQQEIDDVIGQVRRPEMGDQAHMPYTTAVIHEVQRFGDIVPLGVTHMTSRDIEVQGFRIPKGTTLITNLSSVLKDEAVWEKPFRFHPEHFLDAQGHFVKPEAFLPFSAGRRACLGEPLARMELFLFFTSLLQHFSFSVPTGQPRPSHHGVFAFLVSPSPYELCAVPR
Chain of Cytochrome P450 1A2 (Homo sapiens) (P05177 whole entry, looked up): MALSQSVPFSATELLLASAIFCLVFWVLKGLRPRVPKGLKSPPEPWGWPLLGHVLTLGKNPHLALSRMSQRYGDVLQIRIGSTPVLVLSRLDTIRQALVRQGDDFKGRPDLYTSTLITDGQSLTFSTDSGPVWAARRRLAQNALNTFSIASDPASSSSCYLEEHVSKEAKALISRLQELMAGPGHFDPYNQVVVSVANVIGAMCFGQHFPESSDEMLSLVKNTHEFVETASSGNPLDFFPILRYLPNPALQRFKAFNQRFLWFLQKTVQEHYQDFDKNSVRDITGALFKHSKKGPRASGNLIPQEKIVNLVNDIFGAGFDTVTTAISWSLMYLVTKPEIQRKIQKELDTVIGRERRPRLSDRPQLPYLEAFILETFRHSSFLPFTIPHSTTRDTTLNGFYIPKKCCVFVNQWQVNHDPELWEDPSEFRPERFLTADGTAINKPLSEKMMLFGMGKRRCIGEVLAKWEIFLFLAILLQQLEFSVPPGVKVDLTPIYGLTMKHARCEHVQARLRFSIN
Chain of Cytochrome P450 3A4 (Homo sapiens) (P08684 whole entry, looked up): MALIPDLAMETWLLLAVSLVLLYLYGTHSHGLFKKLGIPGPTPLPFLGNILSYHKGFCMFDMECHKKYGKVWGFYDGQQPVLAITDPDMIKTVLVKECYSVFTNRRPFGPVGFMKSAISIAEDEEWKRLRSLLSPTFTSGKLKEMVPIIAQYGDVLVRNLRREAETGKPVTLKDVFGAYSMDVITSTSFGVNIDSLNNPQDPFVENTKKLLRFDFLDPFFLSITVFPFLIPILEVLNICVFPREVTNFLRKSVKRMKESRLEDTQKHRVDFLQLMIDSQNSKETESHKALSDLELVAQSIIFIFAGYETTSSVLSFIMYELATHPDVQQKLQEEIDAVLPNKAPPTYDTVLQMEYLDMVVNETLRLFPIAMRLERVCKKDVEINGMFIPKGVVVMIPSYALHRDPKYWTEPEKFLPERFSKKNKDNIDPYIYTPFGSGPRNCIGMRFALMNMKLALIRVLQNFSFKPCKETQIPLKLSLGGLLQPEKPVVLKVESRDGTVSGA

COC(=O)C1=CCCN(C)C1
inactive: [1] | [2] | [3] | [4] | [5]

O=C(O)c1nn(Cc2ccc(Cl)cc2Cl)c2ccccc12
inactive: [1] | [6] | [3] | [4]

C[C@@H]1C[C@@H]([C@H](O)CC2CC(=O)NC(=O)C2)C(=O)[C@@H](C)C1
active: [1] 1.48 µM | [2] 0.935 µM | [6] 0.833 µM | [4] 0.187 µM | [5] 0.833 µM

COc1ccc(C(=O)N2CCCC2=O)cc1
inactive: [1]
active: [6] 2.35 µM | [4] 20.9 µM | [5] 8.33 µM

C[C@]12CC[C@H](O)CC1=CC[C@@H]1[C@@H]2CC[C@]2(C)C(=O)CC[C@@H]12
inactive: [7] | [8] | [9] | [10]
